“And” between values parts separate entries of the source, which are not always exact repeats. Equal values may be shown once. Screen size: about 16,000 compounds; about 5,100 (32%) were called active. Roughly 25% stayed inconclusive and do not appear here. Calls follow the shape of the dose curve; as a rule, active = well fitted curve in the direction sought with a large enough effect; inconclusive = small, poorly fitted or top-dose-only effect, or effect the other way; inactive = no such curve, though single readings can be large or run the other way. This is one part of the list.
Biological target: Cytochrome P450 3A4 (Homo sapiens) (UniProt P08684)
Test: Cytochrome panel assay with activity outcomes
Conditions: recombinant CYP, pro-luciferin dealkylation, luminescence, p450-cyp3a4; series mostly up to 57.1 µM
% is scaled to controls: 0 for no effect and ±100 for the full control effect.

Sequence of Cytochrome P450 3A4 (Homo sapiens) (P08684 whole entry, looked up): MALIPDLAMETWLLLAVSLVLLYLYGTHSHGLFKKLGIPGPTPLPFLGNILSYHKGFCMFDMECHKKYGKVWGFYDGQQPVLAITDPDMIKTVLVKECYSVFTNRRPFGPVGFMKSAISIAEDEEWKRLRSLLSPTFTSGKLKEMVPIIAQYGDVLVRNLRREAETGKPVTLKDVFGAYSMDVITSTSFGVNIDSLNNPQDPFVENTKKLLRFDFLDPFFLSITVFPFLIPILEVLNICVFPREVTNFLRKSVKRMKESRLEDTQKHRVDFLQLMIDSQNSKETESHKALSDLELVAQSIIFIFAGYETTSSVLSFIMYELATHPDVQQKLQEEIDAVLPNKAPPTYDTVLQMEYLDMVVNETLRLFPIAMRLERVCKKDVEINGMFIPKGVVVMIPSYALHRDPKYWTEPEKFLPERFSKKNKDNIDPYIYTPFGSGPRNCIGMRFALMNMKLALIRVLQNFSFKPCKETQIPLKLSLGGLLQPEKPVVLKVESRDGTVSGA

activity, negative = inhibition, inactive:
CCOc1ccc2c(ccc(/C=C\c3cc(C)c4cccnc4c3O)[n+]2C)c1 -23.9% [at 11.4 µM], CC(=O)[C@H](C(=N)C#N)C(=O)Nc1ccccc1 3.78% [at 11.4 µM], CC(C)(C)C(=O)[C@H]1[C@H](c2ccccc2)[C@@]2(N=C(c3ccccc3)OC2=O)C2c3ccccc3C=NN21 (stereo partly specified) -20.3% [at 2.29 µM], CC(=O)OC[C@H]1O[C@@H](O/N=C2/[C@H]3O[C@@H]3[C@@H](O)[C@H]3[C@H]2CCn2c(=O)n(-c4ccccc4)c(=O)n23)[C@H](OC(C)=O)[C@@H](OC(C)=O)[C@@H]1OC(C)=O -17.4% [at 11.4 µM], C1CCN(CC[C@@H]2CCCCN2)CC1 -2.6% [at 11.4 µM], O=C(c1cnc(N2CCN(c3ncccn3)CC2)c2ccccc12)N1CCN(c2ccccn2)CC1 -7.43% [at 11.4 µM], Cc1ccc(S(=O)(=O)Oc2cc(S(=O)(=O)O)cc3cc(S(=O)(=O)O)cc(N)c23)cc1 0.193% [at 11.4 µM], CCOC(=O)N/N=C1/C[C@@H](O)[C@@H](O)[C@@H]2[C@@H]3C(=O)N([C@@H](C)c4ccccc4)C(=O)[C@H]3CC[C@H]12 -23.4% [at 11.4 µM], c1c[nH]c(CN2CCN(Cc3ncc[nH]3)CC2)n1 -22.2% [at 11.4 µM], O=C(O)C1=C/C(=C(/c2ccccc2)c2cc(C(=O)O)c(O)c3ccccc23)c2ccccc2C1=O 6.76% [at 11.4 µM] and -24.1% [at 11.4 µM], CCCOc1ccc(C(=O)CCNc2ccc(C)c(Cl)c2)cc1 12.4% [at 2.29 µM], O=S1(=O)C=C(N2CCOCC2)c2ccccc21 -21% [at 11.4 µM], Cc1cc(-c2c(C)[nH]n(-c3ccccc3)c2=O)n(-c2ccccc2)n1 -9.49% [at 11.4 µM], O=C(O)c1ccccc1-c1ccccc1C(=O)Nc1ccc2c(c1)Cc1ccccc1-2 -22.9% [at 11.4 µM], O=[N+]([O-])/C=C\c1cc2ccccc2[nH]1 -22.3% [at 11.4 µM], Cc1ccc(NC(=O)Nc2nc(-c3ccc(C)s3)cs2)cc1 -0.444% [at 2.29 µM], C[N+](C)(C)c1ncnc2c1ncn2[C@@H]1CCCCO1 -9.49% [at 11.4 µM], CO[C@@H]1COC(=O)[C@H](C)NC(=O)[C@@H](C)COC(=O)CCC[C@H]1C -21.6% [at 11.4 µM], CCN(Cc1cc(Cl)cc(C)c1O)Cc1c(O)ccc2ccccc12 -15.9% [at 11.4 µM]

AC50, inactive:
CN(C)CCNC(=O)c1cc(Br)ccc1Cl, O=C(Nc1ccccc1)N1CC2(CCN(C(=O)c3cc(C(F)(F)F)cc(C(F)(F)F)c3)CC2)C1, COc1ccc(C(=O)Nc2ccc(S(=O)(=O)N3CCOCC3)cc2)cc1OC, Cc1cc(NC(=O)NC(=O)c2ccc(F)cc2F)n[nH]1, Cc1cnc(CNc2cc(-c3ccoc3)ncn2)cn1, CN(C)CCNc1ncnc2c1sc1nc(N3CCOCC3)c3c(c12)CC(C)(C)SC3, CC1CCN(CCOc2cc(Cl)ccc2Cl)CC1, N#Cc1cccc(-c2nc3cnc(Nc4ccccc4)nc3n(C[C@H]3CCCO3)c2=O)c1, O=C(O)C1=CC(=C(c2ccc(O)c(C(=O)O)c2)c2ccc(O)c(C(=O)O)c2)C=CC1=O, NC(=O)c1nn(-c2ccccc2)c(=O)cc1O, COc1c(O)cc2c(c1O)[C@@H]1O[C@@H](CO)[C@@H](O)[C@@H](O)[C@@H]1OC2=O, Cc1ccc(S(=O)(=O)ON=C2CCN(S(=O)(=O)c3ccccc3)CC2)cc1, CCNc1nc(Oc2c(Cl)cccc2Cl)cc(C(F)(F)F)n1, CCCCCOc1ccc(NC(=O)C(=O)NCCC2=CCCCC2)cc1, CC[N+](CC)(CC(=O)Nc1c(C)cccc1C)Cc1ccccc1, CC(C)C[C@H](NC(=O)[C@@H](O)[C@@H](N)Cc1ccccc1)C(=O)O, CCOC(=O)C(C)n1cnc2c(oc3ccccc32)c1=O (stereo unspecified), CC(C)c1ccc(OCc2ccc(C(=O)N3CCN(c4ccccn4)CC3)cc2)cc1, C=CCN1CCc2cc(O)c(O)cc2[C@H](c2ccccc2)C1, Cc1ccc(NC(=O)c2ccc(CSc3nnc(-c4ccncc4)n3C)cc2)cc1, NC(=NCCCCCCN=C(N)/N=C(\N)Nc1ccc(Cl)cc1)/N=C(\N)Nc1ccc(Cl)cc1, CC(C)c1ccc(C2C(C#N)=C(N)N3C(=C2C#N)Sc2ccccc23)cc1 (stereo unspecified), C[n+]1ccccc1/C=N\O, CC(=O)NC(CCS(C)(=O)=O)C(=O)Nc1c(F)cccc1F (stereo unspecified), CCCOc1ccccc1-c1nc2n[nH]nc2c(=O)[nH]1, Cc1noc(C)c1-c1nccc(N2CCN(C)CC2)n1, COc1ccc(S(=O)(=O)NC2(C(F)(F)F)N=C3SCCN3C2=O)cc1 (stereo unspecified), COC(Cn1c(C)c(C(C)=O)c(C(C)=O)c1C)OC, CCCCN(C)CCCNC(=O)CCn1nc(-c2ccccc2)ccc1=O, CCC(=O)O[C@@H]1[C@H](C)O[C@H](O[C@H]2[C@@H](N(C)C)[C@H](O)[C@@H](O[C@@H]3[C@@H](CC=O)C[C@@H](C)[C@@H](O)/C=C\C=C/C[C@@H](C)OC(=O)C[C@@H](OC(=O)CC)[C@H]3OC)O[C@H]2C)C[C@]1(C)O, COC(=O)N1CCC2(CCN(C(=O)Nc3ccc(OC)cc3)CC2)CC1, CCOC(=O)C1=C(c2ccccc2)OC(N)=C(C#N)C1c1ccc(Cl)s1 (stereo unspecified), CCOC(=O)N1CCN(c2nc(-c3ccco3)cc(C(F)(F)F)n2)CC1, COc1ccc2[nH]cc(C=O)c2c1, O=C(O)[C@H]1CN(CCCP(=O)(O)O)CCN1

AC50, active:
CCOc1ccc(-n2ccnc2SCC(=O)Nc2nnc(CC)s2)cc1 14.1 µM, COc1ccccc1-c1cncnc1N1CCN(C)CC1 2.51 µM, O=C(CNC(=O)c1cccs1)NCC(=O)OCc1ccc(Cl)cc1 25.1 µM, COc1ccc(-n2c(=O)c(-c3cccc(F)c3)nc3cncnc32)cc1 20 µM, COc1ccccc1C/C(N)=N/OC(=O)c1ccc(C)c([N+](=O)[O-])c1 10 µM, Cc1cccc(CNc2ncncc2-c2cccc(C#N)c2)c1 0.2 µM, c1ccc(Nc2ncncc2-c2ccc3c(c2)OCO3)cc1 0.794 µM, O=c1c(-c2cc(F)cc(F)c2)nc2cnc(N3CCNCC3)nc2n1Cc1cccs1 10 µM, CC(C)(C)c1ccc(S(=O)(=O)/C=C\C#N)cc1 25.1 µM, CN1CCC(n2[nH]c(-c3ccccc3)c(Cc3ccccc3)c2=O)CC1 3.98 µM, COc1ccc(C=NC(CO)C(O)c2ccc([N+](=O)[O-])cc2)cc1 (stereo unspecified) 10 µM, O=C1CC(N(O)C2CC(=O)N(Cc3ccccc3)C2=O)C(=O)N1Cc1ccccc1 (stereo unspecified) 10 µM, O=C(Cc1cccs1)N1CCC(c2nc3c(nnn3Cc3ccccc3Cl)c(=O)[nH]2)CC1 3.16 µM, O=C(NCCc1ccccc1)N1c2ccccc2Sc2ccccc21 14.1 µM, COC(=O)c1sccc1NC(=O)c1cc(-c2cc(C)ccc2C)nc2ccccc12 4.47 µM, CNc1nc(C)cc(C)c1S(=O)(=O)c1ccc(C)cc1 4.47 µM, Cc1ccc(NC(=O)/C(=C\c2ccc3c(c2)OCO3)NC(=O)c2ccco2)cc1 2.51 µM, COc1ccccc1CNC(=O)C/C(C)=N/NC(=O)Cc1ccccc1 7.94 µM, CC(C)(C(=O)c1cccnc1)c1cccnc1 1.26 µM, C=C(CC1([C@@H](NP(=O)(c2ccccc2)c2ccccc2)[C@H]2C[C@@H]2CCCC)CC1)c1ccccc1 1.58 µM, CC1CCN(CC(=O)N2c3ccccc3Sc3cc4ccccc4cc32)CC1 3.98 µM, CC[C@]1(O)C[C@@H]2CN(CCc3c([nH]c4ccccc34)[C@](C(=O)OC)(c3cc4c(cc3OC)N(C)[C@H]3[C@](O)(C(=O)OC)[C@@H](C(=O)OC)[C@@]5(CC)C=CCN6CC[C@@]43[C@@H]65)C2)C1 15.8 µM, CC(=O)Nc1ccc(-c2nnc(SCC(=O)c3ccc4c(c3)Cc3ccccc3-4)n2C)cc1 12.6 µM, CCOc1ccc(C(C)=O)cc1N1C(=O)C2C3C=CC(C3=C(C)C)C2C1=O (stereo unspecified) 11.2 µM, Cc1ccccc1-c1nc(CS(=O)CC(=O)NCCN2CCN(Cc3ccccc3)CC2)c(C)o1 (stereo unspecified) 7.08 µM, O=C(COc1cccc2ccccc12)NNC(=O)c1cccs1 25.1 µM, COc1ccc(CNc2ncncc2-c2ccccc2C)c(OC)c1 0.398 µM, CCn1c(C)cc(/C=C2\NC(=O)N(Cc3ccc(Cl)cc3)C2=O)c1C 1.58 µM, COc1ccc(N2C(=O)CSC2c2cccc(F)c2)c(OC)c1 (stereo unspecified) 12.6 µM, CCOc1ccc(/C=C/C2=Cc3c(sc(NC(=O)CSc4n[nH]c(N)n4)c3C#N)C(C)(C)C2)cc1 15.8 µM, COc1ccccc1CNc1ccnc(-c2ccccc2C(F)(F)F)n1 12.6 µM, Cc1ccc(CNC(=O)CN2C(=O)COc3ccc(C)cc32)cc1 1.78 µM, N#Cc1cccc(-c2cc(-n3ccnc3)ncn2)c1 0.398 µM, CCc1cccc2nc3c(c([Si](C)(C)C)c12)Cn1c-3cccc1=O 12.6 µM, CS(=O)(=O)Nc1cccc(-c2cncnc2NCc2cccs2)c1 0.398 µM, COc1cc(NC(=O)c2ccccc2Cl)ccc1NC(=O)c1ccco1 14.1 µM, CNc1cc(NS(=O)(=O)c2ccc(N)cc2)nc(NC)n1 0.794 µM, CCOc1cc(C)c(S(=O)(=O)Nc2ccc3cn[nH]c3c2)cc1C 0.316 µM, CCCn1c(/C=C/c2ccccc2)nc2ccccc21 17.8 µM, COc1ccc(-n2c(=O)c(-c3ccc(Cl)cc3)nc3cncnc32)cc1 15.8 µM, CC(C)OP(=O)(OC(C)C)C(NC(=O)c1ccc(Br)cc1)c1ccccc1 (stereo unspecified) 11.2 µM, COc1cccc(Cn2c(=O)c(CCc3ccccc3)nc3cnc(N4CCN(C)CC4)nc32)c1 15.8 µM
